# tim10-1 inh – tim10-1 yeast growth inhibition. inhibition, % at 20 µM. AID 463190. S. cerevisiae tim10-1 ts strain growth, BacTiter-Glo, 24 h. actives 2.2% (n = 330,000);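 active = inhibition of at least 40%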;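 also: mutant grown at 25 °C; 0% = DMSO wells with yeast and 100% = wells holding no yeast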
# NALP3 yeast inh – blocks the NALP3 inflammasome reconstituted in yeast; Yeast reconstituted NLRP3/ASC/caspase-1, beta-gal luminescence, 24 h; inhibition, % at 10 µM; actives 0.39% (n = 330,000);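 active = inhibition of 50% or more; inactive = inhibition below 50%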;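 also: plate controls were induced DMSO wells for no effect and uninduced yeast grown without galactose for full effect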
# Yeast superoxide – caloric restriction mimetics inhibiting age-related superoxide in yeast; S. cerevisiae aged cells, superoxide DHE fluorescence; hits give low values; AID 2690; superoxide response (% of plate mean), % at 10 µM; actives 0.18% (n = 330,000);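 active = superoxide response under a set limit, about three screen SD below normal, cut at about 65% in these data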;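 also: yeast aged for seven days with compound at 30 °C before DHE staining; 100% = average MFI of all compound-treated wells on the plate with controls excluded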
# TIM10 inh – growth inhibitors of TIM10 yeast strain; inhibition, % at 10 µM; AID 463195; S. cerevisiae TIM10 strain growth, BacTiter-Glo luminescence, 24 h; actives 1.4% (n = 330,000);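 active = inhibition of 40% or more at the single tested concentration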;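 also: wild-type TIM10 isogenic control strain grown at permissive 25 °C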
# tim23-1 inh – growth inhibitors of tim23-1 mutant yeast; inhibition, % at 20 µM; AID 463212; S. cerevisiae tim23-1 growth, BacTiter-Glo luminescence, 24 h; actives 1.3% (n = 330,000);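 active = growth inhibition of the mutant yeast at or above 50%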;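 also: temperature-sensitive mutant grown at 25 °C; plate controls were DMSO-treated mutant yeast for no effect and medium wells lacking yeast for full effect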
# CR mimetic CP – yeast aging superoxide inhibition, cherry pick confirmation; shares compounds with Yeast superoxide; S. cerevisiae aging, superoxide DHE fluorescence; hits give low values; superoxide response (% of plate), % at 10 µM; actives 1% (n = 850);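 active = superoxide signal below 65% of the plate average of sample wells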;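 also: cells aged with compound for 7 days at 30 degrees C before staining; 100% equals mean DHE fluorescence of all compound wells on the plate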
# DHE counter – counter-screen for compounds affecting DHE oxidation and fluorescence in yeast; shares compounds with Yeast superoxide; S. cerevisiae BY4741, flow cytometry; hits give low values; fluorescence response, % at 10 µM; 850 tested, under 10 active; AID 435000;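 active = fluorescence response below 15%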;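 also: percent of the mean fluorescence averaged over all compound wells on the plate; lower means stronger quenching of DHE signal or ROS scavenging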
# The depositor's hits bear a star; nt = no result shown. The list is not random: actives were taken first. Their share in the collection is about 3.8%.
SMILES,tim10-1 inh,NALP3 yeast inh,Yeast superoxide,TIM10 inh,tim23-1 inh,CR mimetic CP,DHE counter
CCC(C)Sc1ccc(-c2nc3cnccn3c2NC2CCCCC2)cc1 (stereo unspecified),22,21,103,16,25,nt,nt
COc1ccccc1CNC(=O)C1CCCN(S(=O)(=O)c2ccc3c(c2)CC(C)N3C(C)=O)C1 (stereo unspecified),12,1,104,6,14,nt,nt
O=c1c2ccccc2ncn1Cc1ccccc1,5,15,57*,17,20,98,95
CCN(CC)S(=O)(=O)c1ccc(C)c(NC(=S)NNC(=O)C2CC2)c1,13,10,95,16,17,nt,nt
Oc1[nH]c2ccc(Br)cc2c1N=Nc1ccc(C(F)(F)F)cn1,35,25,109,31,-6,nt,nt
N#Cc1ccc(Cl)cc1NC(=O)CNCc1cccs1,12,20,63*,6,11,96,93
O=C(OC1CCN(c2ccc([N+](=O)[O-])cc2)CC1)c1ccccc1,7,-10,93,20,10,nt,nt
CCn1nc(C)c(CNC(=O)c2cc(COc3ccc(C)nc3)on2)c1C,-2,6,72,-1,-7,nt,nt
C=CCn1c(O)c(N=NC(=O)c2ccc3c(c2)OCO3)c2ccccc21,-9,3,96,-28,2,nt,nt
COc1cc2c(cc1NC(=O)Nc1ccccc1)oc1ccccc12,-15,6,111,1,-7,nt,nt
COc1ccc(Cl)cc1C(=O)NNC(=S)NC(=O)c1ccc(F)c(F)c1,-2,37,106,18,9,nt,nt
CC1CCN(S(=O)(=O)c2ccc(C(=O)Nc3nnc(-c4ccccn4)o3)cc2)CC1,26,2,94,-11,3,96,99
NC(=O)C1Cc2ccccc2CN1S(=O)(=O)c1cccs1 (stereo unspecified),15,3,97,9,9,nt,nt
COc1cc(SC)ccc1C(=O)N1CCN(c2ccc(O)cc2)CC1,4,-4,86,10,11,100,94
Cc1ccc(NC(=O)c2ccc3ccccc3n2)cc1S(=O)(=O)N(C)C,18,-50,113,17,-17,nt,nt
COc1ccc(S(=O)(=O)N2CCN(c3ncccn3)CC2)cc1,-1,26,86,-21,18,nt,nt
CN(Cc1cccc(Cl)c1)C(=O)C1CSC2(C)CCC(=O)N12 (stereo unspecified),13,-1,112,9,-1,nt,nt
O=C(c1cccc(F)c1)N1CCN(c2cccc(Cl)c2)CC1,22,-21,92,10,21,96,92
CN(c1ccccc1)S(=O)(=O)c1ccc(C(=O)Nc2nnc(C3CC3)o2)cc1,25,-2,95,1,10,98,100
CCC1CN(S(=O)(=O)c2ccc3c(c2)NC(=O)CC(=O)N3)c2cc(Cl)ccc2O1 (stereo unspecified),13,5,90,11,7,nt,nt
COCCCNC(=O)c1cn(-c2cccc(OC)c2)c(=O)c2ccccc12,14,12,113,-11,6,nt,nt
O=C(Nc1ccc(F)cc1)C(=O)c1c(O)[nH]c2ccc([N+](=O)[O-])cc12,-24,11,64*,15,-4,87,101
CC(NC(=O)C1c2ccccc2Oc2ccccc21)C1CCCO1 (stereo unspecified),4,-1,121,3,20,nt,nt
O=C(c1cccnc1)N1CCN(c2ccc(Cl)cc2)CC1,6,-11,44*,-11,5,111,89
CCOC(=O)[C@@H]1[C@H]2COc3cc(OC)ccc3[C@H]2N2C(=O)N(c3ccc(Br)cc3)C(=O)[C@]12C,18,8,85,24,35,nt,nt
SMILES,tim10-1 inh,NALP3 yeast inh,Yeast superoxide,TIM10 inh,tim23-1 inh,CR mimetic CP,DHE counter
COc1ccc(C(=O)/C=C/C(=O)N(Cc2ccccc2)C(C(=O)NC2CCCCC2)c2ccncc2)c(O)c1 (stereo unspecified),18,-2,78,23,34,nt,nt
CCOC(=O)c1cc(=O)n(Cc2ccccc2C)c2ccccc12,18,-7,61*,22,34,98,94
CSc1nnc(NC(=O)c2cccc(S(=O)(=O)N3CCOCC3)c2)s1,13,3,101,13,8,nt,nt
O=C(N/N=C/C(Cl)=C/c1ccccc1)c1ccncc1,-14,10,97,9,2,nt,nt
COc1ccccc1NC(=O)Nc1cc(NC(=O)Nc2ccccc2OC)c(C)nc1C,7,-4,110,10,-18,nt,nt
Cc1ccc(C)c(N2CCN(C(=O)c3ccccc3Br)CC2)c1,31,4,108,26,39,101,105
Cc1ccc(C(=O)N2CCN(c3ncccn3)CC2)cc1,24,12,65*,-5,10,97,93
N#C/C(=N\Nc1cccc(C(F)(F)F)c1)C(=O)c1ccsc1,39,48,64*,-11,29,108,106
CC1C(=O)C(C)(C)C(=O)OC1c1ccccc1 (stereo unspecified),1,4,103,13,11,nt,nt
CSc1ncc(Cl)c(C(=O)Nc2ccccc2Cl)n1,-13,26,98,-12,-4,101,89
CC(C)NC(=O)NC(=O)CSc1nnc(COc2ccccc2Cl)o1,3,7,95,2,7,nt,nt
CC1O[C@@H](OCC2O[C@@H](Oc3cc(O)c4c(c3)OC(c3ccc(O)cc3)CC4=O)[C@H](O)[C@@H](O)[C@@H]2O)[C@H](O)[C@H](O)[C@H]1O (stereo partly specified),-5,13,62*,6,-2,104,92
COc1ccc2c(c1OC)C(=O)N1C2SC[C@H]1C(=O)NC1CCCC1 (stereo partly specified),16,7,88,9,11,nt,nt
Cc1c(-c2nc3ccccc3[nH]2)cnn1C,-41,17,86,3,0,nt,nt
CCN1CCN(c2ncnc3sc4c(c23)CCC(C)C4)CC1 (stereo unspecified),16,7,51*,-11,9,99,91
COc1ccc(-n2nc3c(c2NC(=O)C(C)Oc2ccccc2)CS(=O)(=O)C3)cc1 (stereo unspecified),-3,17,54*,0,3,117,114
O=C1CCCN1S(=O)(=O)c1ccccc1,4,5,91,-1,16,115,108
Cc1ccc(-c2nnc(Nc3ccccc3)c3ccccc23)cc1S(=O)(=O)NCC1CCCO1 (stereo unspecified),15,-12,85,8,11,98,102
CCNC(=O)N1c2ccc(OC)cc2C(C)=CC1(C)C,-1,20,61*,-1,-9,110,112
C=CCN1C(=O)c2ccc(C(=O)NCCc3ccc(OC)c(OC)c3)cc2C1=O,-13,16,104,-9,2,nt,nt
O=C1CC(N2CCN(S(=O)(=O)c3ccccc3F)CC2)C(=O)N1c1ccc(F)cc1F (stereo unspecified),7,18,65*,-10,3,109,89
Cn1c(SCC(=O)Nc2ccc(C(N)=O)cc2)nnc1-c1cccs1,2,0,87,9,1,nt,nt
Cc1ccc(S(=O)(=O)N(C)C)cc1NC(=S)NNC(=O)C(N)=O,4,14,108,-16,6,nt,nt
